In PubChem BioAssay AID1159580 (chemical genetic matrix, 2015):
Screen size: about 5,500 compounds; about 2,000 (36%) were called active. Inconclusive results (about 18%) are left out. No stated cut-off is given here; in the data, active means normalized growth mostly below about 0.91 (no sharp cut-off); inconclusive means no clear call, values can overlap the other calls; inactive means mostly above about 0.92. The list shows a part of the results.

Test: chemical genetic growth profiling, strain panel (AID 1159580);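 further: tested at 20 µM; growth read once vehicle control cultures reached saturation at 30 °C; 1 = growth at the plate median or of vehicle wells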
Conditions: growth OD
[1] = S. cerevisiae deletion strains, locus YAL013W, strain DEP1, stronger effect = lower value
[2] = S. cerevisiae deletion strains, locus YDR150W, strain NUM1, stronger effect = lower value
[3] = S. cerevisiae deletion strains, locus YGR078C, strain PAC10, stronger effect = lower value
[4] = S. cerevisiae deletion strains, locus YJR075W, strain HOC1, stronger effect = lower value
[5] = S. cerevisiae deletion strains, locus YMR307W, strain GAS1, stronger effect = lower value
[6] = S. cerevisiae deletion strains, locus YNL128W, strain TEP1, stronger effect = lower value
[7] = S. cerevisiae deletion strains, locus YNL153C, strain GIM3, stronger effect = lower value
[8] = S. cerevisiae deletion strains, locus YNL322C, strain KRE1, stronger effect = lower value
[9] = S. cerevisiae deletion strains, locus YPL055C, strain LGE1, stronger effect = lower value
[10] = S. cerevisiae deletion strains, locus YPL241C, strain CIN2, stronger effect = lower value

Measured: normalized growth

NC(=S)NCCCC(N)C(=O)O (centres undefined)
inactive: [1] 1.01 | S. cerevisiae deletion strains, locus YAL040C, strain CLN3, stronger effect = lower value 1 | S. cerevisiae deletion strains, locus YCL061C, strain MRC1 (second series), stronger effect = lower value 1.01 | [2] 1.01 | S. cerevisiae deletion strains, locus YDR363W, strain ESC2, stronger effect = lower value 1.02 | S. cerevisiae deletion strains, locus YER002W, strain NOP16, stronger effect = lower value 1.02 | [3] 1.01 | [4] 1.02 | [5] 1.01 | [6] 1.03 | [7] 1.01 | S. cerevisiae deletion strains, locus YNL175C, strain NOP13, stronger effect = lower value 1.03 | S. cerevisiae deletion strains, locus YNL197C, strain WHI3, stronger effect = lower value 1.01 | S. cerevisiae deletion strains, locus YNL224C, strain SQS1, stronger effect = lower value 1.02 | [8] 1.02 | S. cerevisiae deletion strains, locus YOR083W, strain WHI5 (second series), stronger effect = lower value 0.994 | [9] 1.03 | [10] 1.01

CCc1cccc(CC)c1N(COC)C(=O)CCl
inactive: [1] 1 | S. cerevisiae deletion strains, locus YBR021W, strain FUR4, stronger effect = lower value 1.01 | S. cerevisiae deletion strains, locus YBR229C, strain ROT2, stronger effect = lower value 1.01 | S. cerevisiae deletion strains, locus YCL029C, strain bik1, stronger effect = lower value 1.02 | S. cerevisiae deletion strains, locus YDL035C, strain GPR1, stronger effect = lower value 1.02 | S. cerevisiae deletion strains, locus YDL074C, strain BRE1, stronger effect = lower value 1.03 | S. cerevisiae deletion strains, locus YDL101C, strain DUN1, stronger effect = lower value 1.01 | S. cerevisiae deletion strains, locus YDL134C, strain PPH21, stronger effect = lower value 1.01 | S. cerevisiae deletion strains, locus YDL185W, strain tfp1, stronger effect = lower value 1.02 | S. cerevisiae deletion strains, locus YDL192W, strain arf1, stronger effect = lower value 1.03 | S. cerevisiae deletion strains, locus YDR101C, strain arx1, stronger effect = lower value 1.02 | [2] 0.995 | S. cerevisiae deletion strains, locus YDR162C, strain NBP2, stronger effect = lower value 0.999 | S. cerevisiae deletion strains, locus YDR318W, strain mcm21, stronger effect = lower value 1.02 | S. cerevisiae deletion strains, locus YDR388W, stronger effect = lower value 1.02 | S. cerevisiae deletion strains, locus YDR502C, strain sam2, stronger effect = lower value 1.02 | S. cerevisiae deletion strains, locus YEL061C, strain CIN8, stronger effect = lower value 1 | S. cerevisiae deletion strains, locus YER110C, stronger effect = lower value 1.01 | S. cerevisiae deletion strains, locus YER155C, strain BEM2, stronger effect = lower value 1 | S. cerevisiae deletion strains, locus YER167W, strain BCK2, stronger effect = lower value 1 | S. cerevisiae deletion strains, locus YGL078C, strain dbp3, stronger effect = lower value 1.02 | S. cerevisiae deletion strains, locus YGL086W, strain mad1, stronger effect = lower value 0.999 | S. cerevisiae deletion strains, locus YGL248W, strain PDE1, stronger effect = lower value 1.01 | [3] 1.01 | S. cerevisiae deletion strains, locus YGR135W, strain pre9, stronger effect = lower value 1.02 | S. cerevisiae deletion strains, locus YGR229C, strain SMI1, stronger effect = lower value 1.02 | S. cerevisiae deletion strains, locus YGR252W, strain gcn5, stronger effect = lower value 1.05 | S. cerevisiae deletion strains, locus YHR030C, strain SLT2, stronger effect = lower value 1 | S. cerevisiae deletion strains, locus YHR079C, strain IRE1 (second series), stronger effect = lower value 1.02 | S. cerevisiae deletion strains, locus YHR094C, strain hxt1, stronger effect = lower value 1.02 | S. cerevisiae deletion strains, locus YHR129C, strain ARP1, stronger effect = lower value 1 | S. cerevisiae deletion strains, locus YHR200W, strain rpn10, stronger effect = lower value 1.02 | S. cerevisiae deletion strains, locus YIL066C, strain RNR3, stronger effect = lower value 1.01 | S. cerevisiae deletion strains, locus YIL073C, strain SPO22, stronger effect = lower value 1.11 | S. cerevisiae deletion strains, locus YIL125W, strain kgd1, stronger effect = lower value 1.01 | S. cerevisiae deletion strains, locus YIR030C, strain dcg1, stronger effect = lower value 1.03 | S. cerevisiae deletion strains, locus YJL095W, strain BCK1, stronger effect = lower value 1.02 | S. cerevisiae deletion strains, locus YJL134W, strain LCB3, stronger effect = lower value 1.01 | S. cerevisiae deletion strains, locus YJL168C, strain set2, stronger effect = lower value 1.03 | S. cerevisiae deletion strains, locus YJL187C, strain SWE1 (second series), stronger effect = lower value 1 | S. cerevisiae deletion strains, locus YJR043C, strain POL32, stronger effect = lower value 1.01 | [4] 1.01 | S. cerevisiae deletion strains, locus YKL009W, strain mrt4, stronger effect = lower value 1.05 | S. cerevisiae deletion strains, locus YKL068W, stronger effect = lower value 0.999 | S. cerevisiae deletion strains, locus YKL085W, strain MDH1 (second series), stronger effect = lower value 1.01 | S. cerevisiae deletion strains, locus YKL085W, strain MDH1, stronger effect = lower value 1.01 | S. cerevisiae deletion strains, locus YKL190W, strain CNB1, stronger effect = lower value 0.992 | S. cerevisiae deletion strains, locus YKR001C, strain vps1, stronger effect = lower value 1.04 | S. cerevisiae deletion strains, locus YLR039C, strain RIC1, stronger effect = lower value 1 | S. cerevisiae deletion strains, locus YLR058C, strain SHM2, stronger effect = lower value 1.01 | S. cerevisiae deletion strains, locus YLR102C, strain apc9, stronger effect = lower value 1.03 | S. cerevisiae deletion strains, locus YLR262C, strain YPT6, stronger effect = lower value 1.02 | S. cerevisiae deletion strains, locus YLR268W, strain sec22, stronger effect = lower value 1.02 | S. cerevisiae deletion strains, locus YLR330W, strain CHS5, stronger effect = lower value 1.01 | S. cerevisiae deletion strains, locus YLR342W, strain FKS1 (second series), stronger effect = lower value 1 | S. cerevisiae deletion strains, locus YLR371W, strain rom2, stronger effect = lower value 1.02 | S. cerevisiae deletion strains, locus YLR418C, strain cdc73, stronger effect = lower value 1.05 | S. cerevisiae deletion strains, locus YML016C, strain PPZ1, stronger effect = lower value 1 | S. cerevisiae deletion strains, locus YML032C, strain rad52, stronger effect = lower value 1.03 | S. cerevisiae deletion strains, locus YML124C, strain tub3, stronger effect = lower value 1.01 | S. cerevisiae deletion strains, locus YMR078C, strain ctf18, stronger effect = lower value 1.02 | S. cerevisiae deletion strains, locus YMR223W, strain ubp8, stronger effect = lower value 1.02 | S. cerevisiae deletion strains, locus YMR263W, strain SAP30, stronger effect = lower value 0.997 | [5] 1.01 | S. cerevisiae deletion strains, locus YNL067W, strain RPL9B, stronger effect = lower value 1 | [6] 1.01 | [7] 1 | S. cerevisiae deletion strains, locus YNL233W, strain BNI4, stronger effect = lower value 1.01 | S. cerevisiae deletion strains, locus YNL250W, strain rad50, stronger effect = lower value 1.02 | S. cerevisiae deletion strains, locus YNL271C, strain bni1, stronger effect = lower value 1.03 | S. cerevisiae deletion strains, locus YNL298W, strain CLA4, stronger effect = lower value 1.03 | S. cerevisiae deletion strains, locus YNL307C, strain MCK1, stronger effect = lower value 1.03 | [8] 1 | S. cerevisiae deletion strains, locus YNR052C, strain pop2, stronger effect = lower value 1.03 | S. cerevisiae deletion strains, locus YOL006C, strain TOP1, stronger effect = lower value 1.05 | S. cerevisiae deletion strains, locus YOL012C, strain htz1 1.33 | S. cerevisiae deletion strains, locus YOL147C, strain pex11, stronger effect = lower value 1.02 | S. cerevisiae deletion strains, locus YOR061W, strain CKA2, stronger effect = lower value 0.999 | S. cerevisiae deletion strains, locus YOR069W, strain VPS5, stronger effect = lower value 0.999 | S. cerevisiae deletion strains, locus YOR136W, strain idh2, stronger effect = lower value 1.02 | S. cerevisiae deletion strains, locus YOR144C, strain elg1, stronger effect = lower value 1.02 | S. cerevisiae deletion strains, locus YOR184W, strain ser1, stronger effect = lower value 1.04 | S. cerevisiae deletion strains, locus YOR316C, strain cot1, stronger effect = lower value 1.03 | [9] 1.02 | [10] 1.01 | S. cerevisiae deletion strains, locus YPR119W, strain clb2, stronger effect = lower value 1.02 | S. cerevisiae deletion strains, locus YPR141C, strain kar3, stronger effect = lower value 1.03 | S. cerevisiae deletion strains, locus YPR163C, strain tif3, stronger effect = lower value 1.03 | S. cerevisiae deletion strains, locus YPR167C, strain met16, stronger effect = lower value 1.02 | S. cerevisiae deletion strains, strain wtn01, stronger effect = lower value 1.01 | S. cerevisiae strains, strain wild type, stronger effect = lower value 1
